PLK1 PBD inh: PLK1 (human) polo-box domain binding inhibition. Plk1 PBD binding of FITC phosphopeptide, fluorescence polarization. 360,000 compounds, 2.8% hits. AID 720504. Potency, µM, most hits filed as inhibitors; further: series mostly up to about 57 µM; nearly all actives have a fitted effect of over 65% in size
HP1b binding inh: blocks HP1-beta chromodomain binding to methylated histone tails; P83916; AlphaScreen HP1-beta / biotin-H3K9me3 peptide binding; Potency, µM (highest dose often 114 µM), hits mostly inhibitors; 390,000 compounds, 0.56% hits; further: nearly all actives have a fitted effect of over 70% in size
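AlphaScreen: HP1-beta (50 nM) preformed 30 min with biotin-H3(1-18)K9me3 peptide (50 nM) in PBS pH 7.4, 0.01% Tween-20. Compound added for 30 min at RT, then streptavidin donor/nickel chelate acceptor beads (10 ug/mL) for 30 min.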
JMJD2A Tudor inh: JMJD2A Tudor domain (human) inhibition; O75164; AlphaScreen JMJD2A-Tudor / H3K4me3 peptide binding; Potency, µM (highest dose often 114 µM), hits mostly inhibitors; 390,000 compounds, 4.4% hits; further: nearly all actives have a fitted effect of over 50% in size
BAZ2B inh: BAZ2B (human) inhibition; Q9UIF8; AlphaScreen BAZ2B-H3K14Ac peptide displacement; Potency, µM (doses to about 114 µM), usual class: inhibitors; 360,000 compounds, 4.4% hits; AID 504333; further: nearly all actives have a fitted effect of over 60% in size
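BAZ2B 50 nM plus b-H3(5-23)K14Ac 50 nM, PBS pH 7.4/0.01% Tween-20, 30 min RT; compound added (max 110 uM), 30 min RT; streptavidin donor/Ni-chelate acceptor beads 10 ug/mL final, 20 min dark; AlphaScreen read.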
Sfp inh: inhibitors of Bacillus subtilis Sfp phosphopantetheinyl transferase; Q9F4F7; Biochemical Sfp PPTase activity, qHTS; Potency, µM, actives largely listed as inhibitors; 310,000 compounds, 3.5% hits; AID 1490;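 further: the enzyme is Sfp with the accession as filed and its product quenches rhodamine fluorescence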
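After 15 min at room temperature with compound, 15 nM Sfp received 5 uM rhodamine-CoA plus 12.5 uM BHQ-2-ybbR (50 mM Hepes pH 7.6, 10 mM MgCl2). Rate came from the fluorescence difference over 30 min, ex 525/em 598 nm.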
G9a block: inhibitors of human histone lysine methyltransferase G9a; Q96KQ7; G9a H3K9 monomethylation, AlphaScreen, 2 h; Potency, µM (titrated, usually from 102 µM), usual class: inhibitors; 350,000 compounds, 8.8% hits; AID 504332; further: nearly all actives have a fitted effect of over 75% in size
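G9a (20 nM) preincubated 15 min RT with compounds, then 500 nM biotinylated H3K9 peptide and 20 uM SAM added; 2 h RT reaction. Monomethyl-H3K9 product detected by AlphaScreen with anti-H3K9me1 antibody, streptavidin donor and anti-rabbit IgG acceptor beads.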
Hits are given with their value; – = inactive; ? = inconclusive; · = not tested or not shown; ! = a repeat was not active; [ ] = another dose, or the depositor's remark. In the library only some 12% were active in any assay of this set; here they are far more common. The call rests on the fitted dose curve; in most records, active means well fitted curve in the direction sought with a large enough effect; inconclusive means small, poorly fitted or top-dose-only effect, or another doubt; inactive means no such curve, though single readings can be large; an effect the other way counts as inactive or inconclusive.

SMILES	PLK1 PBD inh	HP1b binding inh	JMJD2A Tudor inh	BAZ2B inh	Sfp inh	G9a block
CCN1CCN(c2ccc(S(=O)(=O)N3CCCCC3)cc2NC(=O)c2cccc(C)c2)CC1	–	–	–	–	·	50µM
CC1(C)CC(=O)c2sc(NC(=O)CN3CCCCC3)nc2C1	–	–	?	·	–	14.1µM
COc1ccc(N2CCN(Cc3cc(OC)c(O)c([N+](=O)[O-])c3)CC2)cc1	–	15.8µM	1µM	50.1µM	?	7.08µM
Cc1cccc(C)c1OCC(C)N (stereo unspecified)	–	–	–	–	–	–
N[C@H](Cn1ccc(=O)n(Cc2ccccc2C(=O)O)c1=O)C(=O)O	·	·	·	·	71µM	·
CC1(C)Oc2ccc3ccc(=O)oc3c2CC1=O	·	·	·	·	–	·
Nc1nc2ccc([N+](=O)[O-])cc2[nH]1	–	–	–	–	–	–
CCc1cc(C(=O)N2CCOCC2)c(NC2=NS(=O)(=O)c3ccccc32)s1	–	–	–	–	–	89µM
O=c1c(-c2n[nH]c(=S)n2-c2ccccc2)cccn1Cc1cccc(Cl)c1	–	–	28µM	–	–	3.5µM
CC[C@@H]1C=C(C(=O)O)[C@H](c2ccc(Cl)cc2)N1S(=O)(=O)c1ccc(C)cc1	–	–	–	·	·	·
Nc1cccnc1Sc1ccc(Cl)cc1	–	–	–	–	–	–[12.7 µM]
O=C(Cn1c(=O)n(-c2ccccc2Cl)c(=O)c2sc3ccccc3c21)N1CCCC1	·	–	–	–	·	–
Cc1c(C)c2c(c(C)c1O)CCC(C)(CCCC(C)CCCC(C)CCCC(C)C)O2 (stereo unspecified)	·	·	·	·	–	–[12.7 µM]
Cc1ccc(N2CN(CCc3ccccc3)CNC2=S)cc1	–	–	–	–	–	·
Cc1ccc(C(O)c2ncc(-c3ccc(C(F)(F)F)cc3)[nH]2)cc1F (stereo unspecified)	–	·	·	·	·	·
CCOC(=O)c1ccc(-n2c(CCC(=O)O)ccc2-c2ccccc2)cc1O	·	–	–	45µM	·	18µM
OCCNc1nc(Nc2cc(Cl)ccc2OC2CCCC2)nc(N2CCCC2)n1	·	–	?	·	·	·
O=c1[nH]c2cc3c(cc2cc1CN(CCc1ccccc1)C(=S)NCCCN1CCOCC1)OCCO3	–	–	–[11.4 µM]	·	·	·
Cc1ccc(S(=O)(=O)N[C@H]2COC(=O)C/C=C\[C@@H](C)[C@H](NS(=O)(=O)c3ccc(C)cc3)COC(=O)[C@H](C)NC(=O)C/C=C\[C@H]2C)cc1	·	·	·	·	–	·
CN(CC(O)CN)CC(O)CN1CCCCC1 (stereo unspecified)	–	–	–	–	–	3.5µM
Cc1nc(C)c(C(=O)C2=C(O)C(=O)N(CCN(C)C)C2c2cccs2)s1 (stereo unspecified)	–	–	–	–	–	–
COC1=CC(=O)C(O)=C(CCCCCCC/C=C/CCCCCCCC2=C(O)C(=O)C=C(OC)C2=O)C1=O	19µM	?	45µM	·	·	·
Cn1c2ccccc2c(=O)c2c(=O)n(Cc3ccco3)c(-c3ccc(Cl)cc3Cl)nc21	·	·	·	–	8.9µM	–
CCN(Cc1ccc(N(C)C)cc1)C(C)C(=O)Nc1ccc(S(=O)(=O)N2CCCC2)cc1 (stereo unspecified)	–	–	32µM	40µM	·	–[12.7 µM]
COc1ccc(-c2nc3c4ccccc4ccn3c2CN2CCCCC2)cc1OC	–	–	?	?	–	?
SMILES	PLK1 PBD inh	HP1b binding inh	JMJD2A Tudor inh	BAZ2B inh	Sfp inh	G9a block
CCOc1ccc(CCNC(=O)C2CCN(C(=O)c3cc4sccc4n3CC)CC2)cc1OCC	·	–	–	–	·	–
COc1ccc(/C=N/N(C)c2cc(=O)n(C)c(=O)[nH]2)cc1OC	–	–	–	79.4µM	–	39.8µM
Oc1c(Br)cc(Cl)cc1C=Nc1ccc(N2CCOCC2)cc1	–	–	–	–	–	?
CC(=O)Nc1cc2c(c([N+](=O)[O-])c1C)C(C)(C)CC2(C)C	–	–	–	·	·	·
O=C(Cc1ccc(S(=O)(=O)N2CCOCC2)s1)Nc1ccc(S(=O)(=O)N2CCCCC2)cc1	–	–	–	–	·	44.7µM
S=c1[nH]nc(COc2ccccc2)n1/N=C/c1cccs1	–	–	?	–	79µM	1.4µM
C[C@@H]1CCC[C@H](C)N1	·	·	·	·	–	–[5.15 µM]
CCNc1nc(C#N)nc2c1ncn2-c1cccc(Cl)c1	·	·	–	·	·	·
COc1cc2c(cc1OC)CN(c1nc(CN3CCCC3)nc3sc(C)c(C)c13)CC2	–	–	?	79µM	?	35µM
Cc1cccc(CN2C(=O)CC(c3ccc(Cl)cc3)c3c(C)nn(-c4nc(C)cc(C)n4)c32)c1 (stereo unspecified)	·	–	?	–	·	–
C/C(=N\Nc1ccc(C)c(Cl)c1)c1ccncc1	–	–	?	?	–	22µM
CCc1ccccc1NC(=O)CC(=O)Nc1ccccc1CC	–	–	–	–	–	·
Brc1ccc2[nH]c3c(c2c1)CCC3	–	–	?	50µM	–	?
O=C1/C(=C/c2ccccc2)SC(=S)N1N1C(=O)C2CC2C1=O (stereo unspecified)	–	–	–	–	–	25.1µM
O=C(O)/C=C/C(=O)NCCc1ccccc1	–	–	?	–	–	–
CCOC(=O)c1c(NC(C)=O)sc2c1CCN(Cc1ccccc1)C2	–	–	–	–	–	·
Oc1cccc2ccc(/C=C/c3ccccc3Cl)nc12	–	–	?	–	–	–
COC(=O)[C@@H](NC(=O)N1CCC(Cc2ccccc2)CC1)C(C)C	–	–	–	–	–	–[0.501 µM]
COc1ccc(N2CCN(C(=O)c3ccccc3NS(=O)(=O)c3ccc(C)cc3)CC2)cc1	–	–	?	?	–	50µM
Cc1ccc(S(=O)(=O)N(C)c2nc3ccccc3[nH]c2=S)cc1	11µM	–	–[11.4 µM]	?	?	–
COc1ccc(CNS(=O)(=O)c2csc(C(N)=O)c2)cc1OC	–	–	32µM!	–	–	–
COc1ccc(C(=O)CC(=O)c2ccccc2)cc1	–	–	–	·	·	·
COc1cc2[nH]c(=S)nc(NCc3cccnc3)c2cc1OC	–	–	–	–	–	44.7µM

Bioassay records as filed in PubChem BioAssay.
